# Results: PubChem BioAssay (NCI)
# The panel holds about 83,000 compounds, 20% with a hit somewhere; the sample as a whole holds those more often.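 Plates (96-well) were seeded with cells, treated with compound at one concentration, and incubated for 48 hours before percent growth was determined.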 A number with no mark means an inactive call. The source made the active and inactive calls. How the source made its calls: active means growth percent below 10; inactive means the rest.
# Key:
# Experiment in all cases: NCI-60 one-dose screen, 48 h (100 = growth as untreated, 0 = no growth, -100 = all killed)
# NCI-H23 lung = conditions: 10 µM unless noted
# NCI-H226 lung = conditions: 10 µM unless noted
# NCI-H322M lung = conditions: 10 µM unless noted
# NCI-H460 lung = conditions: 10 µM unless noted
# HOP-92 NSCLC = conditions: 10 µM
# NCI-H522 lung = conditions: 10 µM
# A549/ATCC NSCLC = conditions: 10 µM unless noted
# 786-0 renal = conditions: 10 µM unless noted
# COLO 205 colon = conditions: 10 µM unless noted
# DU-145 prostate = conditions: 10 µM unless noted
# K-562 leukemia = conditions: 10 µM unless noted
# MALME-3M melanoma = conditions: 10 µM unless noted
# MDA-MB-231 breast = conditions: 10 µM unless noted
# RXF 393 renal = conditions: 10 µM unless noted
# SF-268 CNS = conditions: 10 µM unless noted
# SF-295 CNS = conditions: 10 µM unless noted
# SF-539 CNS = conditions: 10 µM unless noted
# UACC-257 melanoma = conditions: 10 µM unless noted
# M14 melanoma = conditions: 10 µM unless noted
Compound,growth (NCI-H23 lung),growth (NCI-H226 lung),growth (NCI-H322M lung),growth (NCI-H460 lung),growth (HOP-92 NSCLC),growth (NCI-H522 lung),growth (A549/ATCC NSCLC),growth (786-0 renal),growth (COLO 205 colon),growth (DU-145 prostate),growth (K-562 leukemia),growth (MALME-3M melanoma),growth (MDA-MB-231 breast),growth (RXF 393 renal),growth (SF-268 CNS),growth (SF-295 CNS),growth (SF-539 CNS),growth (UACC-257 melanoma),growth (M14 melanoma)
CNCCCNCCCCNCCCN1C(=O)c2ccc3c4c(ccc(c24)C1=O)C(=O)N(CCCNCc1ccccc1OC)C3=O,24.9%,35.7%,22.8%,13.5%,69%,31.3%,21.6%,38.6%,10.8%,29.1%,20.2%,-26.1% (active),47.3%,20.1%,17.7%,22.1%,21.7%,29.2%,24%
Oc1ccccc1\C=N/N=C/C=C/c1ccccc1,92.7%,103%,98.6%,99%,103%,87.4%,105%,111%,108%,105%,82.9%,102%,67.1%,117%,88.9%,98.4%,104%,107%,95.8%
O=C1N/C(=N\c2nnc(-c3ccc(O)cc3)s2)S/C1=C\c1ccccc1O,95.2%,99.6%,91.9%,102%,81.7%,93.6%,103%,97.5%,114%,95.2%,103%,82.8%,99.4%,113%,90.7%,94%,101%,102%,91.1%
O=C1C(=O)c2ccccc2C(O)=C1CCCc1ccc(Oc2ccccc2)cc1,75%,46.5%,62.2%,32.7%,54.5%,57.9%,82.2%,37.5%,111%,85.4%,34%,54.7%,89.1%,92.9%,47.2%,92.9%,68.6%,51.5%,41.3%
COC(=O)c1ccc2[nH]c(O)c(C(=Nc3ccc(N(C)C(=O)CN4CCN(C)CC4)cc3)c3cccc(OC)c3)c2c1,7.62% (active),32.4%,21.8%,7.31% (active),48.3%,12.1%,9.85% (active),10.4%,-55.8% (active),8.57% (active),3.85% (active),-16.3% (active),13.1%,-55.7% (active),6.71% (active),29.9%,-11.2% (active),31.8%,8.85% (active)
C=CCSc1nnc(COc2ccc3c(C)c(Cc4ccccc4)c(=O)oc3c2C)o1,102%,95%,99.2%,103%,100%,81.8%,101%,102%,117%,106%,96.2%,108%,104%,114%,101%,99.9%,101%,102%,102%
CCc1ccc(C(=Nc2ccc(N(C)C(=O)CN3CCN(C)CC3)cc2)c2c(O)[nH]c3ccc(C(=O)OC)cc23)cc1,-60.5% (active),-26.2% (active),-39.7% (active),-74.5% (active),-70.7% (active),-64.1% (active),-29.3% (active),-93.3% (active),-69.4% (active),-11.5% (active),-60.7% (active),-91.8% (active),-71% (active),-96.8% (active),-69.9% (active),-88% (active),-98.5% (active),-67.4% (active),-86.7% (active)
CCc1c(C)c2ccc(OCC(=O)N=Nc3c(O)[nH]c4ccccc34)c(C)c2oc1=O,5.58% (active),12.4%,-14.2% (active),-46.7% (active),29.7%,-9.85% (active),30.2%,-22.9% (active),31.4%,7.92% (active),4.73% (active),42.5%,0.841% (active),35.7%,18.4%,-9.71% (active),85%,28.2%,3.57% (active)
OCC(O)C(O)CC1SCCS1 (centres undefined),97.3%,91.9%,109%,108%,104%,96.6%,101%,96%,106%,108%,83%,101%,114%,102%,99.4%,104%,103%,105%,97.9%
COC(=O)c1ccc2[nH]c(O)c(C(=Nc3ccc(N(C)C(=O)CN4CCN(C)CC4)cc3)c3ccc(CCO)cc3)c2c1,57.1%,57%,66.5%,74.6%,66.6%,33.3%,95.4%,44.2%,18.1%,80.4%,8.34% (active),19%,31.2%,30%,29.6%,93.2%,28%,77.6%,57.3%
Cc1cc2c(-c3nc4ccccc4n3C)c(O)c(O)cc2c(O)c1-c1c(C)cc2c(-c3nc4ccccc4n3C)c(O)c(O)cc2c1O,24.7%,68.1%,73%,7.3% (active),52.1%,41.4%,26.7%,76%,4.14% (active),43.5%,37.5%,86.1%,57.3%,62.7%,38.5%,26%,22.1%,82.9%,34.9%
C#CCCCCCCC[C@@H]1OC(=O)[C@H]([C@@H](C)CC)NC(=O)[C@H]([C@@H](C)CC)NC(=O)CC(=O)[C@@H]1C,99.8%,89%,99.6%,103%,78.1%,92.5%,105%,101%,112%,106%,96.5%,92.9%,89.9%,104%,91.9%,98.9%,97.5%,117%,93.9%
CCC1(CC)C(OC)NC(Br)=C(C#N)C1(C#N)C(N)=O (centres undefined),99.1%,114%,118%,115%,77.3%,98%,114%,94.3%,126%,97.5%,91.5%,137%,102%,-5.04% (active),131%,122%,93.9%,103%,-100% (active)
CC(C)(C)c1ccc([I+]c2ccc(C(C)(C)C)cc2)cc1,-13.7% (active),23.8%,55.8%,4.98% (active),-9.02% (active),7.79% (active),39.9%,16.8%,-42.1% (active),-89.1% (active),1.42% (active),-61.2% (active),-30.3% (active),0.632% (active),1.36% (active),23.7%,21.2%,1.08% (active),2.73% (active)
CCOC(=O)c1c2c(cn1Cc1ccccc1)-c1oncc1CC2,106%,79.4%,92.8%,112%,61.8%,99%,95.1%,83.9%,123%,107%,101%,114%,90.6%,93.3%,83.6%,98.5%,86%,112%,111%
Cc1ccc([C@@H]2C[C@H](O)Cc3ccccc3N2)s1,90.7%,124%,110%,101%,78.8%,117%,104%,114%,98.8%,111%,101%,104%,102%,126%,106%,107%,97.4%,100%,125%
